From PubChem BioAssay (NCATS)
Several values for one entry are separate records, joined by “and”; a condition that tells them apart may be missing. Equal entries are not always repeated. Records with an inconclusive call do not appear. Some compounds were tested as several samples or in several runs, with calls that do not always agree. Activity calls are given as the source filed them. Unless noted, the call rests on the fitted dose curve; in most records, active means well fitted curve in the direction sought with a large enough effect; inconclusive means small, poorly fitted or top-dose-only effect, or another doubt; inactive means no such curve, though single readings can be large; an effect the other way counts as inactive or inconclusive.

Tests used:
[1] = Cell Viability - BJ (AID 421; calls by dose curve;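 further: potency means the concentration at half of the fitted maximal effect; cells exposed to compound for 40 hours at 37 °C before readout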); conditions: BJ fibroblast viability, qHTS
Outline: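 Cytotoxicity as drop in intracellular ATP (CellTiter-Glo, 20 min RT) after 40 hr compound exposure of BJ fibroblasts at 37 °C. Titrations scaled between DMSO and 100 uM tamoxifen, Hill-fitted for AC50.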

[2] = Cell Viability - HepG2 (AID 433; calls by dose curve;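 further: potency means the concentration at half of the fitted maximal effect; potency for ATP loss meaning cytotoxicity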); conditions: qHTS
Outline: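 Read-out is luciferase-based quantitation of cellular ATP as a measure of viable HepG2 cells after 40 h treatment at 37 °C. Signal decrease is scaled between DMSO-only and 100 uM tamoxifen controls, with AC50 fitted by the Hill equation.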

[3] = Cell Viability - Mesenchymal (AID 546); conditions: mesenchymal cells viability, qHTS; activity change, negative = cytotoxicity: at 91.7 µM (top of the series);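 further: cells exposed to compound for 40 hours before reading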; further: potency means the concentration at half of the fitted maximal effect;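 on activity change, negative = cytotoxicity: 0% = DMSO only and -100% = 100 µM tamoxifen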
Outline: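 Human kidney mesenchymal cells from normal renal glomeruli, 1000 cells/well, rested 5 hr at 37 °C, then treated 40 hr at 37 °C in complete medium. Cellular ATP read by CellTiter-Glo luminescence; AC50 from Hill-equation fits.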

[4] = Cell Viability - LYMP1-003 - Assay at 40 hr (AID 964); conditions: LYMP1-003 lymphoblastoid viability; series mostly up to 92.2 µM; further: nearly all actives have a fitted effect of over 60% in size; further: potency means the concentration at half of the fitted maximal effect
Outline: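 Cells were seeded at 2500 per well and incubated 5 hr at 37 C. Compounds were added across a concentration series and left 40 hr at 37 C. CellTiter-Glo was added for 30 min at room temperature before luminescence reading.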

[5] = Cell Viability - LYMP2-004 (AID 966); conditions: LYMP2-004 lymphoblastoid cell viability, qHTS; series mostly up to 92.2 µM; further: nearly all actives have a fitted effect of over 65% in size; further: potency means the concentration at half of the fitted maximal effect;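 on activity change, negative = cytotoxicity: plate controls were DMSO only for no effect and tetraoctylammonium bromide control for full effect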
Outline: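 Cells seeded 2500/well, rested 5 hr at 37 C, dosed across a concentration series, incubated 24 hr at 37 C, then CellTiter-Glo added for 30 min at room temperature and luminescence read. Hill fitting gave AC50.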

[6] = Cell Viability - LYMP2-021 (AID 974); conditions: LYMP2-021 lymphoblastoid cells viability; series mostly up to 92.2 µM;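 further: compound exposure lasts 24 hours at 37 °C; nearly all actives have a fitted effect of over 55% in size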; further: potency means the concentration at half of the fitted maximal effect; on activity change, negative = cytotoxicity: on the % scale 0 is the no-effect control and ±100 the full control effect
Outline: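 Plate 2500 lymphoblastoid cells per well and incubate 5 hr at 37 C. Add compounds over a concentration range and incubate 24 hr at 37 C. Add CellTiter-Glo, wait 30 min at room temperature, read luminescence.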

[7] = Cell Viability - LYMP2-025 (AID 976); conditions: LYMP2-025 lymphoblastoid cell viability; series mostly up to 92.2 µM;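 further: plate controls were DMSO only for no effect and tetraoctylammonium bromide control for full effect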
Outline: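 Seed 2500 LYMP2-025 cells/well; 5 hr at 37 C; add compound; 24 hr at 37 C; add CellTiter-Glo; 30 min RT; read luminescence. AC50 from Hill-modelled concentration-response.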

[8] = Cell Viability - LYMP2-002 (AID 977); conditions: LYMP2-002 lymphoblastoid cell viability, qHTS; series mostly up to 92.2 µM;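 further: compound exposure lasted 24 h at 37 °C; plate controls were DMSO only for no effect and 92 µM tetraoctylammonium bromide for full effect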
Outline: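 Human lymphoblastoid LYMP2-002 cells, 2500 per well, exposed to compounds for 24 h at 37 C in complete medium; viability read as intracellular ATP by CellTiter-Glo luminescence, AC50 from Hill fits.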

[9] = Cell Viability - LYMP2-008 (AID 980); conditions: LYMP2-008 lymphoblastoid cell viability, qHTS; series mostly up to 92.2 µM; further: nearly all actives have a fitted effect of over 60% in size; further: potency means the concentration at half of the fitted maximal effect; on activity change, negative = cytotoxicity: on the % scale 0 is the no-effect control and ±100 the full control effect
Outline: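 qHTS, human lymphoblastoid line, 2500 cells/well; 5 hr preincubation, 24 hr compound, 37 C. CellTiter-Glo ATP luminescence. AC50 via Hill equation. Tetraoctylammonium bromide positive control.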

[10] = Cell Viability - LYMP2-014 (AID 983); conditions: LYMP2-014 lymphoblastoid cells, viability qHTS; series mostly up to 92.2 µM; further: nearly all actives have a fitted effect of over 50% in size; further: potency means the concentration at half of the fitted maximal effect;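 on activity change, negative = cytotoxicity: plate controls were DMSO only for no effect and 92 µM tetraoctylammonium bromide for full effect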
Outline: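 Luminescent ATP signal (CellTiter-Glo, 30 min at room temperature) serves as the viability read-out after 24 hr compound exposure at 37 C. Cells were seeded at 2500 per well and settled 5 hr beforehand.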

[11] = Cell Viability - LYMP2-016 (AID 984); conditions: LYMP2-016 lymphoblastoid cell viability, qHTS; series mostly up to 92.2 µM; further: nearly all actives have a fitted effect of over 55% in size; further: potency means the concentration at half of the fitted maximal effect; on activity change, negative = cytotoxicity: on the % scale 0 is the no-effect control and ±100 the full control effect
Outline: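 Cells were seeded at 2500 per well and rested 5 hr before a 24 hr compound exposure at 37 C. Viability was then gauged as cellular ATP by luciferase luminescence, with AC50 values fitted to the Hill equation.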

[12] = Cell Viability - LYMP2-018 (AID 985); conditions: LYMP2-018 lymphoblastoid cells, viability (qHTS); series mostly up to 92.2 µM; further: nearly all actives have a fitted effect of over 50% in size; further: potency means the concentration at half of the fitted maximal effect;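 on activity change, negative = cytotoxicity: plate controls were DMSO only for no effect and tetraoctylammonium bromide at 92 µM for full effect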
Outline: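 Luminescent ATP signal (CellTiter-Glo, read after 30 min at room temperature) reports viable cells after 24 hr compound treatment at 37 C. Concentration-response data were fitted to the standard Hill equation for AC50.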

[13] = Cell Viability - LYMP2-020 (AID 986); conditions: series mostly up to 92.2 µM; further: nearly all actives have a fitted effect of over 55% in size; further: potency means the concentration at half of the fitted maximal effect
Outline: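 Luminescent ATP signal (CellTiter-Glo, 30 min at room temperature) is the read-out after 24 h compound treatment of lymphoblastoid cells at 37 C. AC50 values come from Hill-equation fits across concentrations.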

[14] = Cell Viability - LYMP2-022 (AID 987); conditions: LYMP2-022 lymphoblastoid cell viability; series mostly up to 92.2 µM; further: nearly all actives have a fitted effect of over 55% in size; further: potency means the concentration at half of the fitted maximal effect
Outline: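 qHTS: human lymphoblastoid cells 2500/well; 5 hr 37 C; cpd added; 24 hr 37 C; CellTiter-Glo, 30 min RT; luminescence. AC50 via Hill fit; tetraoctylammonium bromide positive ctrl.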

[15] = Cell Viability - LYMP2-026 (AID 989); conditions: LYMP2-026 lymphoblastoid cell viability, qHTS; series mostly up to 92.2 µM; further: nearly all actives have a fitted effect of over 50% in size; further: potency means the concentration at half of the fitted maximal effect
Outline: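 Luminescent ATP signal (CellTiter-Glo, 30 min room temperature) measures viable lymphoblastoid cells after 24 hr compound treatment at 37 C. Decreased ATP reflects acute toxicity; AC50 values come from Hill-equation modeling.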

[16] = Cell Viability - LYMP1-002 - Assay at 40 hr (AID 994); conditions: LYMP1-002 lymphoblastoid cell viability; series mostly up to 92.2 µM; further: nearly all actives have a fitted effect of over 60% in size; further: potency means the concentration at half of the fitted maximal effect
Outline: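 Luminescent ATP signal served as the viability readout, with decreases taken as toxicity. Cells were treated with compounds across a concentration range for 40 hours at 37 C, and AC50 values came from standard Hill modeling.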

[17] = qHTS assay for small molecule antagonists of retinoid X receptor alpha signaling (AID 588546; active means well fitted inhibition curve with a large enough effect in the signal ratio, with a control signal flat, not every such curve was filed as active; the % refers to the signal ratio; further: potency means the concentration at half of the fitted maximal effect;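 on max response: cells stimulated with 9-cis-retinoic acid as agonist; on the % scale 0 is the no-effect control and ±100 the full control effect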); conditions: HEK293T RXRa-UAS-bla, beta-lactamase ratio, antagonist mode; measured here: W530 green channel, cytotoxicity proxy
Outline: (§1)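 Beta-lactamase reporter inhibition, read as CCF4 fluorescence ratio (ex 405, em 460/530 nm) after 2 h at RT. HEK293T UAS-bla cells, 2500/well, were stimulated with 9-cis-RA at 500 or 100 nM final alongside test compound for 18 h at 37 C.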

[18] = target: Retinoic acid receptor RXR-alpha (Homo sapiens) (UniProt P19793); test: as above; conditions: HEK293T RXRa-UAS-bla, beta-lactamase ratio, antagonist mode
Outline: as §1

[19] = qHTS assay for environmental chemicals that activate the Aryl hydrocarbon Receptor (AhR) signaling pathway (AID 651777); conditions: 1A2-DRE human hepatoma cells, luciferase, 24 h; activation: stronger effect = higher value; further: % of control where 0% means no effect; nearly all actives have a fitted effect of over 15% in size
Outline: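 Quantitative HTS in stably transfected human liver-derived cells whose luciferase gene sits downstream of the CYP1A2 promoter and dioxin response element. After 24 hr exposure at 37 C, One-Glo luminescence was measured.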

[20] = qHTS assay for cell viability of HEK293 cells (AID 743288); conditions: ATP luminescence (CellTiter-Glo), 18 h; max response: stronger effect = lower value; further: nearly all actives have a fitted effect of over 50% in size; further: potency means the concentration at half of the fitted maximal effect
Outline: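 HEK293 parental, 2,000 cells/well; ≥5 h pre-incubation 37 C; pintool compound addition; 18 h, 37 C; CellTiter-Glo 30 min RT; luminescence read.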

Sequence of Retinoic acid receptor RXR-alpha (Homo sapiens) (P19793 whole entry, looked up): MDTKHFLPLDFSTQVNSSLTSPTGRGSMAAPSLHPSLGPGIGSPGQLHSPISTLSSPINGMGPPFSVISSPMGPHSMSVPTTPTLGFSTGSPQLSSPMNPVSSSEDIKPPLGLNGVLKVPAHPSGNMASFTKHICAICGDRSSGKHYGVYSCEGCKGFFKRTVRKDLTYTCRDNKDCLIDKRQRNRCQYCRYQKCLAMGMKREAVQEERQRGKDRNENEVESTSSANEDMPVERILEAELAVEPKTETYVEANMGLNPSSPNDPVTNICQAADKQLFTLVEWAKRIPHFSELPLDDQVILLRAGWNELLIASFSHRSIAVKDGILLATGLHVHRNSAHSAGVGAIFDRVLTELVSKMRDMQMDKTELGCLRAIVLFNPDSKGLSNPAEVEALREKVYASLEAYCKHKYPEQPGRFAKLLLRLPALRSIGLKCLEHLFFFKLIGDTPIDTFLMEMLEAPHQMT

Cc1c(N)cccc1Cl
0.883%: max response [17]
inactive: Potency [1] > 92 µM | Potency [2] > 92 µM | Potency [3] | Potency [4] | Potency [5] | Potency [6] | Potency [7] | Potency [8] | Potency [9] | Potency [10] | Potency [11] | Potency [12] | Potency [13] | Potency [14] | Potency [15] | Potency [16] | max response [18] 1.61% | activation [19] -0.26% | max response [20] 0.674%

C[C@@H]1CC2(OC(O)[C@]3(C)O[C@H]23)O[C@H]2C[C@@]3(C)[C@@H]4CC[C@H]5C(C)(C)C(O[C@@H]6OC[C@@H](O)[C@H](O)[C@H]6O)CC[C@@]56C[C@@]46CC[C@]3(C)[C@@H]12 (stereo not given in full)
active: Potency [20] 44.7 µM
inactive: Potency [1] > 92 µM | Potency [6] | Potency [7] | Potency [8] | activation [19] 0.629%

C=C1CC[C@H](O)C/C1=C/C=C1\CCC[C@]2(C)[C@@H]([C@H](C)CCCC(C)C)CC[C@@H]12
inactive: Potency [2] > 92 µM | activation [19] 5.81%
active: Potency [1] 61.2 µM | activity change, negative = cytotoxicity [3] -102% | Potency [4] 39.8 µM | Potency [5] 39.8 µM | Potency [6] 39.8 µM | Potency [9] 50.1 µM | Potency [10] 50.1 µM | Potency [12] 39.8 µM | Potency [13] 50.1 µM | Potency [14] 31.6 µM | Potency [16] 50.1 µM | Potency [20] 44.7 µM

C/C=C/C=C/C=O
inactive: Potency [1] > 92 µM | Potency [2] > 92 µM | Potency [3] | Potency [16] | activation [19] 0.0819% | max response [20] -1.13%
active: Potency [5] 31.6 µM | Potency [6] 39.8 µM | Potency [9] 39.8 µM | Potency [10] 39.8 µM | Potency [11] 50.1 µM | Potency [12] 39.8 µM | Potency [13] 31.6 µM | Potency [14] 25.1 µM | Potency [15] 39.8 µM

NC(=O)c1ccc([N+](=O)[O-])cc1
inactive: Potency [1] > 92 µM | Potency [2] > 92 µM | Potency [3] | Potency [4] | Potency [5] | Potency [6] | Potency [7] | Potency [8] | Potency [9] | Potency [10] | Potency [11] | Potency [12] | Potency [13] | Potency [14] | Potency [15] | Potency [16] | max response [18] -5.31% | activation [19] -1.24% | max response [20] 4.95%
-6.07%: max response [17]

CCN(CC)c1ccc2c(C)cc(=O)oc2c1
inactive: Potency [1] > 92 µM | Potency [2] > 92 µM | Potency [3] | Potency [4] | Potency [5] | Potency [6] | Potency [7] | Potency [8] | Potency [9] | Potency [10] | Potency [11] | Potency [12] | Potency [13] | Potency [14] | Potency [15] | Potency [16] | activation [19] 6.67% | max response [20] -1.15%

CCCCCCCC/C=C\CCCCCCCC(=O)N(CCO)CCO
inactive: Potency [1] > 92 µM | Potency [2] > 92 µM | Potency [4] | Potency [5] | Potency [6] | Potency [7] | Potency [8] | Potency [9] | Potency [10] | Potency [11] | Potency [12] | Potency [13] | Potency [14] | Potency [15] | Potency [16] | activation [19] 2.99% | max response [20] -16%

Cc1c2ccccc2c(C)c2c1ccc1ccccc12
active: Potency [1] 13.8 µM | Potency [18] 8.91 µM | Potency [20] 44.7 µM
inactive: Potency [3] | Potency [5] | Potency [6] | Potency [7] | Potency [8] | Potency [9] | Potency [10] | Potency [11] | Potency [12] | Potency [13] | Potency [14] | Potency [15] | max response [20] -28%
-10.9%: max response [17]

CC1=C(/C=C/C(C)=C/C=C/C(C)=C/C=O)C(C)(C)CCC1
-0.803%: max response [17]
active: Potency [1] 35.2 µM | Potency [3] 31.6 µM | Potency [4] 50.1 µM | Potency [5] 39.8 µM | Potency [6] 50.1 µM | Potency [9] 39.8 µM | Potency [10] 50.1 µM | Potency [11] 50.1 µM | Potency [12] 39.8 µM | Potency [14] 39.8 µM | Potency [15] 50.1 µM | Potency [16] 50.1 µM
inactive: max response [18] -29.6% | activation [19] 4.9%

c1ccc(SCCSc2ccccc2)cc1
0.714%: max response [17]
inactive: Potency [1] > 92 µM | Potency [2] > 92 µM | Potency [3] | Potency [4] | Potency [5] | Potency [6] | Potency [7] | Potency [8] | Potency [9] | Potency [10] | Potency [11] | Potency [12] | Potency [13] | Potency [14] | Potency [15] | Potency [16] | max response [18] -1.47% | activation [19] 14.7% | max response [20] 3.66%

CC(/C=C/C=C(C)/C=C/C(=O)O)=C\C=C\C=C(C)\C=C\C=C(C)\C=C\C(=O)O
-20%: max response [17]
inactive: Potency [1] > 92 µM | Potency [2] > 92 µM | Potency [3] | Potency [4] | Potency [6] | Potency [7] | Potency [8] | Potency [9] | Potency [10] | Potency [11] | Potency [12] | Potency [13] | Potency [15] | Potency [16] | max response [18] 16.8% | activation [19] 9.06% | max response [20] -0.748%

O=C(OCC1CO1)C1CCCCC1C(=O)OCC1CO1 (stereo not given)
active: Potency [6] 50.1 µM | Potency [12] 39.8 µM | Potency [14] 39.8 µM | Potency [16] 39.8 µM
inactive: Potency [1] > 92 µM | Potency [2] > 92 µM | Potency [3] | Potency [7] | activation [19] 0.749% | max response [20] -26.2%

Brc1cc(Oc2cc(Br)c(Br)c(Br)c2Br)c(Br)c(Br)c1Br
11.5% and 5.63%: max response [17]
inactive: Potency [1] > 92 µM | Potency [2] > 92 µM | Potency [3] | Potency [4] | Potency [5] | Potency [6] | Potency [7] | Potency [8] | Potency [9] | Potency [10] | Potency [11] | Potency [12] | Potency [13] | Potency [14] | Potency [15] | Potency [16] | max response [18] 8.94% and -3.66% | activation [19] -1.15% and -2.65% | max response [20] -20.8% and -10.9%
